Results taken from ChEMBL document CHEMBL3988442, “University of Dundee, Small-Polar-MMV Screening Library” (2021).
For some of these results: Measured potencies and affinities stand elsewhere.

How the values were obtained:
Parameters in all cases: scale not given: direction of the effect not stated beside the values
[1] = biological target: Protein translocase subunit SecA (Escherichia coli (strain K12)) (UniProt P10408); experiment: Assay to Identify E. coli SecA ATPase Inhibitors; type: functional; settings: 30 µM
[2] = biological target: T1, Ubiquitin-activating enzyme e1, putative (Leishmania donovani (strain BPK282A1)) (UniProt E9BSI1); experiment: Leishmania donovani Ubiquitin Activating Enzyme (LdE1); type: functional; settings: 30 µM
T1 sequence (whole entry): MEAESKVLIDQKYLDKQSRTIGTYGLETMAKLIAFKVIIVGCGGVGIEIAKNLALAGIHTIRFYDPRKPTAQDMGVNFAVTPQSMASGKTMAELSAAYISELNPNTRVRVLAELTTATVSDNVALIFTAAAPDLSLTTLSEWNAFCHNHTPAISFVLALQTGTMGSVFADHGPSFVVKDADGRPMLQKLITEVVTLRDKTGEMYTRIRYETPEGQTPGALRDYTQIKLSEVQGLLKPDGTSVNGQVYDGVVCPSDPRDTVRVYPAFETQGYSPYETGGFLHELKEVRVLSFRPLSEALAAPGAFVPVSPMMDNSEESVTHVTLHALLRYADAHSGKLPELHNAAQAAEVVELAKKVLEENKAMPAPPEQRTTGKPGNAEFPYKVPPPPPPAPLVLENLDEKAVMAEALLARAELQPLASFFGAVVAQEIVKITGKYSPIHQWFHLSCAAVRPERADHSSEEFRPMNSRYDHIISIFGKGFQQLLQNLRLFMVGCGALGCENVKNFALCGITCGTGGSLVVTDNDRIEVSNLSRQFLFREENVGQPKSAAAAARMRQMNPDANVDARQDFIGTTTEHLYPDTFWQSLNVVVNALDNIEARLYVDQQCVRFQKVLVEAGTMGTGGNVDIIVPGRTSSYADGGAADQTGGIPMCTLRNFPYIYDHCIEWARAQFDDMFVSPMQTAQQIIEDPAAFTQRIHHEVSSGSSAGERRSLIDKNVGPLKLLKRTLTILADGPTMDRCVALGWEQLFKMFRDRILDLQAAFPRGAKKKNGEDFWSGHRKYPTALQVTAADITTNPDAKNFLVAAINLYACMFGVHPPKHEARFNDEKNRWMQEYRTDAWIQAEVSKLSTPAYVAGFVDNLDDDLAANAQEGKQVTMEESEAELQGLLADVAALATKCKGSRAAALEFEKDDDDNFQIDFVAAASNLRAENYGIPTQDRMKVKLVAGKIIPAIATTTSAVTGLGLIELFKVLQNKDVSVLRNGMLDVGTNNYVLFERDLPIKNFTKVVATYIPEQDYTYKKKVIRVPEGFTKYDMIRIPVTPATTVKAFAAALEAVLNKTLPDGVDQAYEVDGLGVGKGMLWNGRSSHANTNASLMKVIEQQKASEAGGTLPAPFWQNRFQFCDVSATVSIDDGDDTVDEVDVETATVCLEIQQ

[3] = biological target: AMP-activated protein kinase, AMPK (Homo sapiens) (UniProt P54646+O43741+P54619+Q9UGJ0+Q9Y478+Q13131+Q9UGI9); experiment: AMP-dependent Kinase enzyme assay. An in vitro enzyme assay that detects ADP turnover that is directly proportional to AMPK activity. This uses naive AMPK that is activated during the assay with MK-8722; type: functional; settings: 30 µM
[4] = biological target: Sialic acid-binding Ig-like lectin 9 (Homo sapiens) (UniProt Q9Y336); experiment: Hs-Siglec9 ALPHAscreen SOP 20170721; settings: 10 µM
Trypanosoma cruzi = experiment: Trypanosoma cruzi phosphomannomutase and mannose-1-phosphate guanylyltransferase assay; type: functional; settings: 10 µM
[5] = biological target: T2, Arginase-2, mitochondrial (Homo sapiens) (UniProt P78540); experiment: in vitro enzyme assay to detect the production of urea directly proportional to the activity of Arginase II; type: functional; settings: 33.3 µM; further: in the data most compounds retested in dose-response had high values
T2 sequence (whole entry): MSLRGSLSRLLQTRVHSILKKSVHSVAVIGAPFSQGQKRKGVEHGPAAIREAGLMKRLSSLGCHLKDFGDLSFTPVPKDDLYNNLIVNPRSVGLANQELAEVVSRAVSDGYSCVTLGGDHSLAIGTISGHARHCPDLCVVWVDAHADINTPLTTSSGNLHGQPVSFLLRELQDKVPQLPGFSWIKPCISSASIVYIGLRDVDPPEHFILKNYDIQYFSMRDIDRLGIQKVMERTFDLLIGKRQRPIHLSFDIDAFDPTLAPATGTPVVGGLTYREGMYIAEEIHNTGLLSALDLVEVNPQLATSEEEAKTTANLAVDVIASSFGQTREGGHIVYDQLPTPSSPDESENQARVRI

[6] = biological target: T3, Proteasome subunit beta (Trypanosoma cruzi) (UniProt O96673); experiment: Trypanosoma cruzi proteasome chymotrypsin-like activity (TcProtChymo) assay.; further: in the data most compounds retested in dose-response had high values; type: functional; settings: 9.37 µM
T3 sequence (whole entry): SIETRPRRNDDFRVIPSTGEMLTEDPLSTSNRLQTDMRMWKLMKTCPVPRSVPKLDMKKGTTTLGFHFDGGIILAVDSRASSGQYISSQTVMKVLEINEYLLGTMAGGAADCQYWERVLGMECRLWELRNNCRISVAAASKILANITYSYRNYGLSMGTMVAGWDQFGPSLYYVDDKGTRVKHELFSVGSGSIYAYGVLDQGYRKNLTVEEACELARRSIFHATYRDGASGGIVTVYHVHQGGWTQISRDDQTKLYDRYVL

Homo sapiens = species: Homo sapiens; experiment: To identify inhibition of the IFN signalling (Jak-Stat) pathway via expression of an eGFP reporter gene under the control of an IFN-stimulated response element (ISRE) containing MxA promoter.; type: functional; settings: 30 µM
[7] = biological target: T4, Tyrosyl-tRNA synthetase, putative (Trypanosoma cruzi (strain CL Brener)) (UniProt Q4DSP6); experiment: Trypanosoma cruzi tyrosyl tRNA synthetase (TcYRS) _High Tyrosine SOP; type: functional; settings: 30 µM; further: in the data most compounds retested in dose-response had high values
T4 sequence (whole entry): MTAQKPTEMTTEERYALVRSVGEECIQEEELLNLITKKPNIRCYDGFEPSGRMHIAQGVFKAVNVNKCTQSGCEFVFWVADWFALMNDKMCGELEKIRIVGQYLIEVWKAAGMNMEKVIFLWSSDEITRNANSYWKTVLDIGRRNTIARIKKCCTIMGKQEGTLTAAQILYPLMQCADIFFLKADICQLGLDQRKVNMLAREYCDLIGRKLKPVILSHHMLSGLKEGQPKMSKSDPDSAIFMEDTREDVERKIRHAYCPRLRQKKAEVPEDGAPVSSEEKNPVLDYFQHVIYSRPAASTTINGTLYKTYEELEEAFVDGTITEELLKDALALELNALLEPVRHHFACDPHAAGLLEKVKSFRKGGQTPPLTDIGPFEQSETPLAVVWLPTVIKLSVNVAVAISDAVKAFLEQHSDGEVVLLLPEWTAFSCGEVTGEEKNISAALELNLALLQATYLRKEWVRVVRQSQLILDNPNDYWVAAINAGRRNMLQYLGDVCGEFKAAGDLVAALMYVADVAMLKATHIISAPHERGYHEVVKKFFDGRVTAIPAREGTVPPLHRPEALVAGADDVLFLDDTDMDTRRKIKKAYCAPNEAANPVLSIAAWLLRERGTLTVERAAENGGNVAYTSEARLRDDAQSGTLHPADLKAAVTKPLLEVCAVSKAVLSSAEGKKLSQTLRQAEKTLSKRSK

[8] = biological target: T4, Tyrosyl-tRNA synthetase, putative (Trypanosoma cruzi (strain CL Brener)); experiment: Trypanosoma cruzi tyrosyl tRNA synthetase (TcYRS) SOP; type: functional; settings: 30 µM
[9] = biological target: Chromo domain-containing protein 1 (Saccharomyces cerevisiae (strain ATCC 204508 / S288c) (Baker's yeast)) (UniProt P32657); experiment: ScCHD-1 Enzyme Inhibition Assay; type: functional; settings: 30 µM; further: in the data most compounds retested in dose-response had high values
Chromo domain-containing protein 1 (Saccharomyces cerevisiae (strain ATCC 204508 / S288c) (Baker's yeast)), sequence (P32657 whole entry, the tested form may be a part): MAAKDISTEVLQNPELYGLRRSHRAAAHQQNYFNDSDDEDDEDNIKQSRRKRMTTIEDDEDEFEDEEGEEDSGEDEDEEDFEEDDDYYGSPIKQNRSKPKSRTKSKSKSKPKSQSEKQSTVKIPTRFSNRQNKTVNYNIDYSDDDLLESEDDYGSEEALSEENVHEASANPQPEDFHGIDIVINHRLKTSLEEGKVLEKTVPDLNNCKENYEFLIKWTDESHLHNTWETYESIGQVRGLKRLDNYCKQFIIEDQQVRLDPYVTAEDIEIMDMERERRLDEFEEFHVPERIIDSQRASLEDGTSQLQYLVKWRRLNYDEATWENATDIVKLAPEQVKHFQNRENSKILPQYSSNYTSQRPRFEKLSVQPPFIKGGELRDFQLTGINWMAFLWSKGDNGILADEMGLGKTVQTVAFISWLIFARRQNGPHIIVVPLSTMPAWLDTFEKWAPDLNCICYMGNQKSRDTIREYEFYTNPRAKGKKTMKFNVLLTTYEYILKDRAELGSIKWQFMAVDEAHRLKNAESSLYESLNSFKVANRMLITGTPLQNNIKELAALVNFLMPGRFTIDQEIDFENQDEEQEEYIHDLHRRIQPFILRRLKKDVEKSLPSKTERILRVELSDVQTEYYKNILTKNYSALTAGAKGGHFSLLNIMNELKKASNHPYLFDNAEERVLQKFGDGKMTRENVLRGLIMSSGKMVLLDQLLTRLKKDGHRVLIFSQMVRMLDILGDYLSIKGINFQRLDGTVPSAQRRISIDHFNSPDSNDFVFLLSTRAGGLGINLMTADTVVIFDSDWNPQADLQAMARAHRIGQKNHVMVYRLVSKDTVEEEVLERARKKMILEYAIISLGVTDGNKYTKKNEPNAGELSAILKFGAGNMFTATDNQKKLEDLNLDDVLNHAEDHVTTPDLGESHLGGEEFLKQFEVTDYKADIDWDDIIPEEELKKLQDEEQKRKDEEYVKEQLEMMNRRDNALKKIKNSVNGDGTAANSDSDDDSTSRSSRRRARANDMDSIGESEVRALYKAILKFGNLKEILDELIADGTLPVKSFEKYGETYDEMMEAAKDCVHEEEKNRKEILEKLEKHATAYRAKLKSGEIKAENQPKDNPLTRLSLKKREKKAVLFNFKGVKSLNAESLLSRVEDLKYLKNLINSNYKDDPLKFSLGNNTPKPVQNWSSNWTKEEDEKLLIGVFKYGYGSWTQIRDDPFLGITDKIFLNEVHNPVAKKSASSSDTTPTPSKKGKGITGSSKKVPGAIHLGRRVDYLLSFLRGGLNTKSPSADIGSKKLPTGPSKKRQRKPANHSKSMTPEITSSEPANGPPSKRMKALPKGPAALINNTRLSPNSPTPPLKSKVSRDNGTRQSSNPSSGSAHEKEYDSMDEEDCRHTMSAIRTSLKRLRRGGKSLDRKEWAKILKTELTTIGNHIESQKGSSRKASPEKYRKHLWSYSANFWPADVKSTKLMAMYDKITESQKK

Sialic acid-binding Ig-like lectin 9 (Homo sapiens), sequence (Q9Y336 whole entry): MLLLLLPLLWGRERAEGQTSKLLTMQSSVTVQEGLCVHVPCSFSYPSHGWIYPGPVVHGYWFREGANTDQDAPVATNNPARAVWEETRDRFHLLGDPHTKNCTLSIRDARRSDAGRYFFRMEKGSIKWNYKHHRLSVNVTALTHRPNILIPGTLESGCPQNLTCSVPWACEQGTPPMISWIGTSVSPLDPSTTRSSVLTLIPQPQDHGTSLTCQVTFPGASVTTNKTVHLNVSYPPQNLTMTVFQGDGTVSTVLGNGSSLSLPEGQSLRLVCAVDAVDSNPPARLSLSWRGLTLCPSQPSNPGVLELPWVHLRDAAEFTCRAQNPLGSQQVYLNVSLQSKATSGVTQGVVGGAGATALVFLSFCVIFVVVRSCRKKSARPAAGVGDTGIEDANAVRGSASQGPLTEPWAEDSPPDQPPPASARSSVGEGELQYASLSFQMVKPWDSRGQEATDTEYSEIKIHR
Protein translocase subunit SecA (Escherichia coli (strain K12)), sequence (P10408 whole entry): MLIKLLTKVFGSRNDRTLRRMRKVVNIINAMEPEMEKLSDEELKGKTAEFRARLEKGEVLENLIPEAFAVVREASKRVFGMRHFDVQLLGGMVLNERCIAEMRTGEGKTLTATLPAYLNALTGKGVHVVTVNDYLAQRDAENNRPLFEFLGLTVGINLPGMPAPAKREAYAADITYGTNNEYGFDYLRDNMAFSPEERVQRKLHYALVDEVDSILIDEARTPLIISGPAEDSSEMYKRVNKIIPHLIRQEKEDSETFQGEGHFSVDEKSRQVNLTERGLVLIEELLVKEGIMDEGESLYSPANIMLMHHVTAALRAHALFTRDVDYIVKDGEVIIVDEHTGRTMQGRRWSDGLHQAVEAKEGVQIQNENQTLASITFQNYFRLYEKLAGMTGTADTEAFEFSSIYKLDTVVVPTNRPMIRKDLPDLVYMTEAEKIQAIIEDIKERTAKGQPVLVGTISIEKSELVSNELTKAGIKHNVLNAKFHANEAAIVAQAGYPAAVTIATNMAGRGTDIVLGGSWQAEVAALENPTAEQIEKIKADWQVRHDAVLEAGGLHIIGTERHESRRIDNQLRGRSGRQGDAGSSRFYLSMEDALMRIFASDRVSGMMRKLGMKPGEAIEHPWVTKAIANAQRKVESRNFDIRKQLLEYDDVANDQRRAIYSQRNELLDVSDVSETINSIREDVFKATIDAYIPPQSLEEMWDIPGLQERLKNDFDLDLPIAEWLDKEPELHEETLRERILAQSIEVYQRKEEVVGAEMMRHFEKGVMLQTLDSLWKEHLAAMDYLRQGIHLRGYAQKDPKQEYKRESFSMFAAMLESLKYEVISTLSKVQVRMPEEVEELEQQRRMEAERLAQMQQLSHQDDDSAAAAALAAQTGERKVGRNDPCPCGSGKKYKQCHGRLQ

Row | SMILES | Percent Effect [1] | Percent Effect [2] | Percent Effect [3] | Percent Effect [4] | Percent Effect (Trypanosoma cruzi) | Percent Effect [5] | Percent Effect [6] | Percent Effect (Homo sapiens) | Percent Effect [7] | Percent Effect [8] | Percent Effect [9]
1 | Cn1nccc1C1CCN(CC(O)c2cccc(F)c2)CC1 (stereo not given) | -3.15% | 5.06% | 0.204% | 2.12% | 6.89% | -1.14% | 4.18% | 15.3% | -0.493% | -8.86% | -4.6%
2 | COC(=O)CCC(=O)N1CCc2[nH]nc(-c3ccc(F)c(F)c3)c2C1 | -3.6% | 0% | 8.72% | -7.28% | -3.81% | 1.24% | -3.35% | 9.05% | 2.15% | 8.64% | -0.244%
3 | COc1cc(C(=O)NS(=O)(=O)c2cccc(C#N)c2)cc(Cl)c1OC | -2.08% | -5.41% | 2.84% | 4.53% | 3.44% | 3.51% | 1.79% | -7.05% | -6.93% | -1.22% | 6.51%
4 | Cc1cc(C)n(CC2CN(CC(=O)Nc3nncs3)CCO2)n1 (stereo not given) | -3.97% | 15.6% | 1.37% | 0.371% | -6.37% | 3.2% | -4.05% | 26.9% | 6.8% | 12.2% | -2.27%
5 | CC1CCN(CCNC(=O)c2cncnc2C(C)C)CC1 | 0.314% | 4.17% | -2.65% | -7.34% | -5.34% | 2.21% | 11.1% | 0.616% | 1.05% | 5.13% | -2.34%
